# Source: PubChem (National Center for Advancing Translational Sciences (NCATS))
# Most compounds without a hit are left out; they make up all but 11% or so of the library.
# Sfp inh: qHTS Assay for Inhibitors of Bacillus subtilis Sfp phosphopantetheinyl transferase (PPTase) | 4'-phosphopantetheinyl transferase ffp (Bacillus subtilis), Q9F4F7 | Biochemical Sfp PPTase activity, qHTS | Potency, µM, most hits filed as inhibitors | 310,000 tested, 3.5% active;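 further: the enzyme is Sfp with the accession as filed and its product quenches rhodamine fluorescence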
#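 After 15 min at room temperature with compound, 15 nM Sfp received 5 uM rhodamine-CoA plus 12.5 uM BHQ-2-ybbR (50 mM Hepes pH 7.6, 10 mM MgCl2). Rate came from the fluorescence difference over 30 min, ex 525/em 598 nm.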
# Tau fibril FP: qHTS for Inhibitors of Tau Fibril Formation, Fluorescence Polarization; 280,000 tested, 0.39% active; AID 1468, 2008; Potency, µM (doses to about 57.7 µM), actives largely listed as inhibitors; K18 P301L tau heparin fibrillization, Alexa594 FP, 6 h; further: nearly all actives have a fitted effect of over 55% in size
# Target sequence (P10636 561-689 P618L limits assumed): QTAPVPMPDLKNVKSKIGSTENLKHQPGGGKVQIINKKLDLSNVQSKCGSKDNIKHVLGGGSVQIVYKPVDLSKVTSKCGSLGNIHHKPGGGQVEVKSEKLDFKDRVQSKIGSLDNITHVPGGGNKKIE
#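 Read-out: fluorescence polarization of Alexa 594-labeled tau (0.24 uM), 555 nm excitation, 632 nm emission. Mixtures held 15 uM unlabeled K18 P301L, compound and 20 uM heparin, pH 7 acetate buffer, incubated 6 hr at 37 C.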
# Coupling enz: qHTS Assay for Inhibitors of Fructose-1,6-bisphosphate Aldolase from Giardia Lamblia: Coupling assay counterscreen. coupling enzyme system counterscreen, AmpLite Red fluorescence. activity change, negative = inhibition, % at 58.2 µM, hits read low. 290,000 tested, 0.67% active; in the data active means activity change below about -30%
#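 Compounds tested against the coupling enzymes alone at 57.5 uM final; readout was AmpLite Red fluorescence (525/598 nm) after 20 min at RT.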
# Tau fibril ThT: qHTS for Inhibitors of Tau Fibril Formation, Thioflavin T Binding; recombinant tau K18 P301L, heparin-induced fibrillization, ThT fluorescence; Potency, µM (doses to about 57.4 µM), usual class: inhibitors; 270,000 tested, 2.1% active; AID 1460, 2008; further: nearly all actives have a fitted effect of over 55% in size
#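 Using a mix of unlabeled (15 uM) and Alexa 594-labeled (0.24 uM) tau K18 P301L, heparin-triggered fibrillization over 6 hr at 37 C was scored by ThT fluorescence.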
# G9a block: qHTS Assay for Inhibitors of Histone Lysine Methyltransferase G9a; Potency, µM (series often up to 102 µM), hits mostly inhibitors; G9a H3K9 monomethylation, AlphaScreen, 2 h; AID 504332, 2011; Histone-lysine N-methyltransferase EHMT2 (Homo sapiens), Q96KQ7; 350,000 tested, 8.8% active; further: nearly all actives have a fitted effect of over 75% in size
# Target sequence (Q96KQ7 913-1193 limits assumed): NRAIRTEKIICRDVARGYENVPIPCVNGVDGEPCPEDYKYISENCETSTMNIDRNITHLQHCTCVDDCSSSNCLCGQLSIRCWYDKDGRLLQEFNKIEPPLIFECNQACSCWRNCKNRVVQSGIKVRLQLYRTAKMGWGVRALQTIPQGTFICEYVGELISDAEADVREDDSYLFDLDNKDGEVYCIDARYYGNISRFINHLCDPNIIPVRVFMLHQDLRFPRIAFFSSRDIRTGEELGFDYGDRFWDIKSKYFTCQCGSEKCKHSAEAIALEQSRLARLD
#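 G9a (20 nM) preincubated 15 min RT with compounds, then 500 nM biotinylated H3K9 peptide and 20 uM SAM added; 2 h RT reaction. Monomethyl-H3K9 product detected by AlphaScreen with anti-H3K9me1 antibody, streptavidin donor and anti-rabbit IgG acceptor beads.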
# Tau fluor cs: Counterscreen qHTS for Inhibitors of Tau Fibril Formation, Fluorescence Polarization | tau K18 P301L Alexa594 fluorescence, heparin fibrillization | Potency, µM (top dose mostly 57.7 µM) | 280,000 tested, 0.93% active | AID 1463, 2008; further: nearly all actives have a fitted effect of over 55% in size
#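 Human tau K18 P301L (15 uM unlabeled, 0.24 uM Alexa 594-labeled) in 100 mM sodium acetate pH 7 with 20 uM heparin, 6 hr at 37 C. ThT 30 uM added, 1 hr ambient; Alexa 594 FP and total fluorescence read at 555/632 nm.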
# Numbers stand for hits; 0 = inactive; ? = inconclusive; - = no result given; [ ] = dose if it differs, or a comment. Unless noted, the call rests on the fitted dose curve; in most records, active means well fitted curve in the direction sought with a large enough effect; inconclusive means small, poorly fitted or top-dose-only effect, or another doubt; inactive means no such curve, though single readings can be large; an effect the other way counts as inactive or inconclusive.
SMILES,Sfp inh,Tau fibril FP,Coupling enz,Tau fibril ThT,G9a block,Tau fluor cs
O=C(CNc1ccccc1)NNC1=NCCC1,?,0,0,0,10µM,0
Cc1cc(N2CCN(C(c3ccccc3)c3ccccc3)CC2)n2ncnc2n1,?,0,0,?,0,0
O=C(NP(=O)(N1CCCC1)N1CCCC1)C1=C(N2CCOCC2)/C(=C/c2cccc([N+](=O)[O-])c2)CC1,0,0,0,0,44.7µM,0
Cc1ccc(Cn2nc(C)c(NC(=O)CSc3nc4c(c(C(F)(F)F)n3)CCc3ccccc3-4)c2C)cc1,0,0,0,0,0,0
COc1cccc(Nc2nc3ccc(OC)cc3s2)c1,0,0,0,13µM,?,13µM[quencher]
COc1cc(NS(=O)(=O)c2ccc(C)cc2C)cc(OC)c1OC,0,0,0,0,79µM,0
O=C(NC(=S)Nc1nc2ccccc2s1)c1ccco1,?,0,0,?,?,0
CCOc1ccc2[nH]c3c(N4CCc5ccccc5C4)ncnc3c2c1,0,?,0,?,0,14.1µM[quencher]
N#Cc1c(NC(=O)c2cc(-n3cnnc3)ccc2Cl)sc2c1CCCC2,0,0,0,?,11µM,0
CCOC(=O)c1sc(Nc2ccc(C)cc2C)nc1C,0,0,0,?,0[12.7 µM],0
CC1C(=O)C(C)(C)C(=O)OC1c1ccc([N+](=O)[O-])cc1 (centres undefined),0,-,0,-,50.1µM,-
CN1CCN(CCCOc2ccc(-c3ccccc3)cc2)CC1,0,-,0,-,-,-
COc1ccc(Cl)cc1NCCC(O)c1ccc(F)cc1 (centres undefined),0,-,0,-,35.5µM,-
O=C(NC(c1ccccc1)C(Cl)Cl)c1ccccc1 (centres undefined),0,0,0,0,0,0
Cc1ccc(N(Cc2ccccc2)C(=O)c2ccc(F)cc2)cc1,0,-,-,-,20µM,-
CCOC(=O)c1sc2nc(CN3CCCCC3)nc(Cl)c2c1C,0,0,0,0,50µM,0
CC1CN(C(=O)CSc2nnc3c(Cl)cc(Cl)cn23)CC(C)O1 (centres undefined),0,0,0,0,79µM,0
COCCCNC(=O)c1ccc(Cn2c(SCc3ccc(F)cc3)nc3cccnc32)cc1,-,0,-,0,0,0
N[C@H](CCC(=O)NCC(=O)O)C(=O)O,0,0,0,0,0,0
CCOC(=O)CSc1nc2ccccc2c(=O)n1CCc1ccc(OC)c(OC)c1,-,0,-,0,0,0
CCCCN1CC(c2nc3ccccc3n2CCCCOc2c(C)cccc2C)CC1=O (centres undefined),-,0,-,0,?,0
C=C(C)c1cccc(C(C)(C)NC(=O)N2CCC(C(N)=O)CC2)c1,0,0,0,0,0,0
COC(=O)/C(C)=C/CC12OC(C)(C)C3CC(C=C4C(=O)c5cc6c(c(CCC(C)(C)Cl)c5OC431)OC1(C)CCC(=C(C)C)C6C1)C2=O (centres undefined),0,0,0,0,0[2.33 µM],0
Fc1ccccc1-c1csc(=Nc2cccnc2)n1CCCn1ccnc1,0,0,0,?,44.7µM,0
COc1ccc(CNS(=O)(=O)c2ccc(N3CCCCS3(=O)=O)cc2)cc1,-,0,-,0,0,0
SMILES,Sfp inh,Tau fibril FP,Coupling enz,Tau fibril ThT,G9a block,Tau fluor cs
CN1c2ccccc2N(C)C1(C)c1cccc2ccccc12,?,?,0,16µM,1.4µM,0
COc1ccc(/C(O)=C2/C(=O)C(=O)N(c3ccccn3)C2c2ccc(OC)cc2)cc1 (centres undefined),0,-,0,-,?,-
Cc1ccnc(NC(=O)c2ccc(OCC3CCCO3)cc2)c1 (centres undefined),-,-,-,-,0,-
CCOC(=O)c1ccc(N2C(=O)CC(Sc3nc(C)cc(C)n3)C2=O)cc1 (centres undefined),0,-,0,-,0,-
Cc1ccc(C)c(SCC(=O)Nc2cccc(S(=O)(=O)NC3=NCCCCC3)c2)c1,0,0,0,0,0,0
Cc1ccc(C)c(CSc2nc3ccncc3n2CC(=O)Nc2ccc(N(C)C)cc2)c1,-,?,-,?,5µM,10µM[quencher]
